Measured values from PubChem BioAssay AID602393 (Broad Institute, 2012).
Out of some 350,000 compounds screened, about 7,000 (2%) were called active. Rule as the data show it: active = activation above about 40%; inconclusive = no clear call, values can overlap the other calls; inactive = below that. This excerpt belongs to a sample that is enriched for actives.

Assay: raisers of Bmi1 knock-in reporter signal – mouse ES cells, Bmi1 luciferase knock-in, single point, esBAF inhibitor project, primary screen (AID 602393);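 also: 0% = median of the plate's neutral control wells and 100% = double that signal; a rise in the Bmi1 reporter signal indicates esBAF inhibition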
Details: 24 h, at 12.5 µM, active compounds read high, 100% = twice the neutral-well signal

**Q.** Which reporter increase does the source give for `O=C(COC(=O)c1ccc2c(c1)OCCO2)NCc1ccccc1Cl` here?
**A.** Its reporter increase is -1.54% (inactive).

**Q.** For `S=C(Nc1ccccc1)Nc1ccc2ccccc2c1`, which reporter increase is on record?
**A.** Its reporter increase is 78.2% (active).

**Q.** Which reporter increase does the source give for `CC(=O)c1cnc(SCC(=O)O)nc1C` here?
**A.** Its reporter increase is -5.69% (inactive).

**Q.** Which reporter increase does the source give for `O=S(=O)(c1cccs1)N1CCc2ccccc2C1` here?
**A.** Its reporter increase is -5.9% (inactive).

**Q.** Which reporter increase does the source give for `Cc1cc(/C=C2/SC(=O)N(CC(=O)OC(C)C)C2=O)c(C)n1C` here?
**A.** The reporter increase was 83.5% (active).

**Q.** With `CCCCN(CC)CCCNC(=O)c1ccc(CSc2nc3ccncc3[nH]2)cc1` as the molecule, how does the reporter increase read?
**A.** Its reporter increase is 0.105% (inactive).

**Q.** Which reporter increase does the source give for `CO[C@@H]1CN(C)C(=O)c2cc(NC(=O)C3CC3)ccc2OC[C@H](C)N(Cc2ccc(F)cc2)C[C@@H]1C` here?
**A.** Its reporter increase is -2.84% (inactive).

**Q.** For `CC(=O)N(C)C[C@@H]1Oc2cc(-c3cccnc3)ccc2S(=O)(=O)N([C@H](C)CO)C[C@H]1C`, which reporter increase is on record?
**A.** Its reporter increase is 2.38% (inactive).

**Q.** With `Fc1ccccc1-c1cc2cc3c(cc2cn1)OCO3` as the molecule, how does the reporter increase read?
**A.** The reporter increase was 16.5% (inactive).

**Q.** With `CCn1nnc(NC(=O)c2c(OC)cccc2OC)n1` as the molecule, how does the reporter increase read?
**A.** Its reporter increase is 1.33% (inactive).

**Q.** With `COC(=O)c1cc(OC)c(OC)cc1NC(=O)CSc1ccc(C)cc1` as the molecule, how does the reporter increase read?
**A.** Its reporter increase is -15.9% (inactive).

**Q.** For `COc1ccc(S(=O)(=O)N(C)C[C@H]2Oc3c(NS(=O)(=O)c4ccc(F)cc4)cccc3C(=O)N([C@H](C)CO)C[C@H]2C)cc1`, which reporter increase is on record?
**A.** The reporter increase was 0.834% (inactive).

**Q.** For `CCN(CC)c1ccc(C(=O)OCC(=O)c2ccco2)cc1`, which reporter increase is on record?
**A.** The reporter increase was 69.5% (active).

**Q.** With `Cc1nc(-c2ccccc2)sc1-c1nc(-c2ccccc2)ncc1S(=O)(=O)c1ccccc1` as the molecule, how does the reporter increase read?
**A.** Its reporter increase is -0.228% (inactive).

**Q.** Which reporter increase does the source give for `Cc1ccc(Cc2c(-c3ccccc3)nc3ccc(Cl)cn23)cc1` here?
**A.** Its reporter increase is 21% (inactive).

**Q.** For `CO[C@H]1CN(C)C(=O)c2ccc(NS(=O)(=O)c3cn(C)cn3)cc2OC[C@@H](C)N(CC2CC2)C[C@H]1C`, which reporter increase is on record?
**A.** Its reporter increase is -8.79% (inactive).

**Q.** With `C[C@H]1CN([C@@H](C)CO)C(=O)c2cc(-c3ccccc3F)cnc2O[C@@H]1CN(C)C(=O)C1CCCCC1` as the molecule, how does the reporter increase read?
**A.** The reporter increase was -0.372% (inactive).

**Q.** With `COc1ccc(Nc2ncnc3sc(C)cc23)cc1` as the molecule, how does the reporter increase read?
**A.** The reporter increase was 66.1% (active).

**Q.** For `CCC(=O)Nc1ccc2c(c1)C(=O)N(C)[C@@H]1CC[C@@H](CC(=O)Nc3cccc(OC)c3)O[C@@H]1CO2`, which reporter increase is on record?
**A.** Its reporter increase is -2.81% (inactive).

**Q.** With `CC(OC(=O)/C=C/c1ccccc1)C(=O)Nc1ccc(C(N)=O)cc1` (configuration not stated) as the molecule, how does the reporter increase read?
**A.** Its reporter increase is -2.08% (inactive).

**Q.** Which reporter increase does the source give for `O=C(NC[C@@H]1N[C@@H](CO)[C@H]1c1ccc(-c2cccnc2)cc1)c1cccc(F)c1` here?
**A.** The reporter increase was 5.54% (inactive).

**Q.** For `O=C(NCC[C@H]1CC[C@H](NC(=O)C2CC2)[C@@H](CO)O1)c1cc(Cl)cc(Cl)c1`, which reporter increase is on record?
**A.** The reporter increase was 1.12% (inactive).

**Q.** With `COc1ccccc1OCCCC(=O)Nc1ccc2c(c1)OCCO2` as the molecule, how does the reporter increase read?
**A.** Its reporter increase is 4.46% (inactive).

**Q.** Which reporter increase does the source give for `C[C@H](CO)N1C[C@H](C)[C@H](CN(C)C(=O)c2cnccn2)Oc2cc(C3=CCCC3)ccc2S1(=O)=O` here?
**A.** The reporter increase was 4.52% (inactive).

**Q.** For `O=C(C1CCOCC1)N1C[C@H]2[C@@H](c3ccccc31)[C@@H](CO)N2Cc1ccccc1F`, which reporter increase is on record?
**A.** Its reporter increase is 0.141% (inactive).

**Q.** With `C[C@H]1CCCCO[C@@H](CN(C)Cc2ccncc2)[C@@H](C)CN([C@@H](C)CO)C(=O)c2cc(NC(=O)Nc3ccc(F)cc3)ccc2O1` as the molecule, how does the reporter increase read?
**A.** The reporter increase was -1.97% (inactive).

**Q.** Which reporter increase does the source give for `COc1cccc(/C=C/C(=O)Nc2ccc3c(c2)OCCO3)c1` here?
**A.** Its reporter increase is 52.9% (active).

**Q.** For `CCOC(=O)c1cc(-c2sc(NC(=O)c3ccccc3)nc2C)n(CCO)n1`, which reporter increase is on record?
**A.** The reporter increase was 12.3% (inactive).

**Q.** With `CO[C@@H]1CC[C@H]2CCN(C)C(=O)C[C@@H](c3ccccc3)CN(C)C(=O)c3cc(C#N)ccc3OC[C@@H]1O2` as the molecule, how does the reporter increase read?
**A.** The reporter increase was 3.4% (inactive).

**Q.** Which reporter increase does the source give for `CN(c1ccccc1)S(=O)(=O)c1cccc(NC(=O)Cc2ccc(Cl)cc2)c1` here?
**A.** The reporter increase was -11.6% (inactive).

**Q.** Which reporter increase does the source give for `Cc1ccccc1OCC(=O)Nc1nc(C)c(C(=O)N(C)C)s1` here?
**A.** The reporter increase was 9.35% (inactive).

**Q.** For `O=C(NCCCc1ccccc1)c1cc(COc2c(F)cccc2F)on1`, which reporter increase is on record?
**A.** Its reporter increase is 17.5% (inactive).

**Q.** For `Cc1ccc(S(=O)(=O)Nc2ccc3c(c2)C(=O)N([C@@H](C)CO)C[C@@H](C)[C@H](CN(C)Cc2ccncc2)O3)cc1`, which reporter increase is on record?
**A.** Its reporter increase is 2.63% (inactive).

**Q.** With `COc1ccc(NC(=O)N(C)C[C@H]2OCCCC[C@@H](C)Oc3ccc(NC(=O)Nc4ccc5c(c4)OCO5)cc3C(=O)N([C@H](C)CO)C[C@@H]2C)cc1` as the molecule, how does the reporter increase read?
**A.** The reporter increase was 49.3% (active).

**Q.** Which reporter increase does the source give for `Cc1ccc(NC(=O)Cn2nnc(C(=O)NCc3ccco3)c2N)c(C)c1` here?
**A.** The reporter increase was 3.66% (inactive).

**Q.** With `COc1ccc2c(Cl)c(C(=O)NCc3ccco3)sc2c1` as the molecule, how does the reporter increase read?
**A.** The reporter increase was 35.4% (inactive).

**Q.** For `O=C(NNC(=O)c1csc(-c2cccnc2)n1)Nc1ccc(Cl)cc1`, which reporter increase is on record?
**A.** The reporter increase was 0.726% (inactive).

**Q.** For `CO[C@H]1CN(C)C(=O)c2cc(NS(=O)(=O)CC(F)(F)F)ccc2OC[C@@H](C)N(Cc2nccs2)C[C@@H]1C`, which reporter increase is on record?
**A.** The reporter increase was -3.43% (inactive).

**Q.** Which reporter increase does the source give for `O=C1N=C(N2CCOCC2)CS1` here?
**A.** The reporter increase was 0.767% (inactive).

**Q.** For `Cc1nonc1C(=O)N/N=C/c1ccc(O)cc1`, which reporter increase is on record?
**A.** Its reporter increase is 50.7% (active).

**Q.** For `CO[C@@H](CN(C)C(=O)c1cnccn1)[C@@H](C)CN([C@@H](C)CO)S(=O)(=O)c1ccc(Cl)cc1`, which reporter increase is on record?
**A.** The reporter increase was 0.654% (inactive).

**Q.** With `COC(=O)c1sccc1N/N=C(\C)c1ccc(F)c(Cl)c1` as the molecule, how does the reporter increase read?
**A.** Its reporter increase is 11.8% (inactive).

**Q.** Which reporter increase does the source give for `Cc1cccc(S(=O)(=O)N2C[C@H]3[C@@H](c4ccccc42)[C@H](CO)N3Cc2ccc3c(c2)OCO3)c1` here?
**A.** Its reporter increase is -3.41% (inactive).

**Q.** For `CCCNC(=O)N1C[C@H]2[C@@H](c3ccccc31)[C@@H](CO)N2C(=O)NCCC`, which reporter increase is on record?
**A.** The reporter increase was -2.97% (inactive).

**Q.** Which reporter increase does the source give for `CC(Oc1cccc(NC(=O)c2cccs2)c1)C(=O)c1ccccc1` (configuration not stated) here?
**A.** Its reporter increase is 5.41% (inactive).

**Q.** For `Cc1ccc(OCC(=O)Nc2ccc(N3CCN(C(=O)c4ccco4)CC3)cc2)c(C)c1`, which reporter increase is on record?
**A.** The reporter increase was 0.555% (inactive).

**Q.** With `CCOc1ccc(NC(=O)C/C(C)=N/NC(=O)Cc2cccs2)cc1` as the molecule, how does the reporter increase read?
**A.** The reporter increase was -1.12% (inactive).
